# From the supplement of paper PMC10849652
# Targets with a hit are over-represented here; the source holds about 8,800 in all. About 0.5% of all pairs of compound and target were hits. Values without a mark were called inactive.
# Compound: CCn1cc(-c2ccnc3[nH]c(-c4cccc(CN(C)C)c4)cc23)c(-c2ccc(NC(=O)N(C)C)cc2)n1
# Test: log2 fold change, soluble protein after heating vs DMSO (PISA); higher = thermal stabilisation; K562 lysate, 10 uM; active = over 0.2 and 3.5 SD of the protein, either way, in both replicates (recomputed)
# Method in brief: (§1)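 A 30 min treatment with 10 μM compound was applied to crude K562 extract at 1 mg/mL protein in PBS pH 7.4 with 1 mM MgCl2. Heating for 3 min spanned 48°C-58°C, after which aliquots were pooled, adjusted to 0.5% NP-40 at 4°C and spun at 21,000xg for 90 min. TMTpro 16plex LC-MS/MS of the supernatant, with channel sums equalised, gave values recorded as log-two fold change in thermal stability against solvent controls, from duplicates.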
# UniProt P78356, sequence (P78356 whole entry, looked up): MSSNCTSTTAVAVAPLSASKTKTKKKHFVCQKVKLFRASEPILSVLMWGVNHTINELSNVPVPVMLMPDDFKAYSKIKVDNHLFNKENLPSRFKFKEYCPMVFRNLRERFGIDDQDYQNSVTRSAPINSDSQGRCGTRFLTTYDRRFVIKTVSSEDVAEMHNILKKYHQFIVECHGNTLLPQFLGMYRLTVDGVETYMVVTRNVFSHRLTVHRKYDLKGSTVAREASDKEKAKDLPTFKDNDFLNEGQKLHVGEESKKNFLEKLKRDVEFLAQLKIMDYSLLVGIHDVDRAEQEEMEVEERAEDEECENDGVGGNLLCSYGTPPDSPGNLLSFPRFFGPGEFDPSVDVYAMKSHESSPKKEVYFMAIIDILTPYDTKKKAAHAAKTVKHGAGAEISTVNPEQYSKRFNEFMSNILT
# UniProt Q9HBH1, sequence (Q9HBH1 whole entry, looked up): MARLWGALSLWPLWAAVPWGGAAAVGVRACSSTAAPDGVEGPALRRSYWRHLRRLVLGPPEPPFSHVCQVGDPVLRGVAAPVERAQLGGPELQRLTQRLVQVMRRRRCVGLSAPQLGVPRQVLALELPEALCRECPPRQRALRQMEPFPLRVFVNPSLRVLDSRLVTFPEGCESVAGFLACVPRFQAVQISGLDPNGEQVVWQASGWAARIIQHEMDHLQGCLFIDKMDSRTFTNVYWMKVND
# UniProt P28065, sequence (P28065 whole entry, looked up): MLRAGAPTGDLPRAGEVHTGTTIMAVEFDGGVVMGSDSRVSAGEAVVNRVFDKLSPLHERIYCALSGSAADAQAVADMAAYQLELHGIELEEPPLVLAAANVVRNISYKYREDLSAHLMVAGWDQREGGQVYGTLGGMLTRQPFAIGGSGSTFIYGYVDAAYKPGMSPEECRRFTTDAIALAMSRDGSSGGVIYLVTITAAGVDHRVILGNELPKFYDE
# UniProt P49643, sequence (P49643 whole entry, looked up): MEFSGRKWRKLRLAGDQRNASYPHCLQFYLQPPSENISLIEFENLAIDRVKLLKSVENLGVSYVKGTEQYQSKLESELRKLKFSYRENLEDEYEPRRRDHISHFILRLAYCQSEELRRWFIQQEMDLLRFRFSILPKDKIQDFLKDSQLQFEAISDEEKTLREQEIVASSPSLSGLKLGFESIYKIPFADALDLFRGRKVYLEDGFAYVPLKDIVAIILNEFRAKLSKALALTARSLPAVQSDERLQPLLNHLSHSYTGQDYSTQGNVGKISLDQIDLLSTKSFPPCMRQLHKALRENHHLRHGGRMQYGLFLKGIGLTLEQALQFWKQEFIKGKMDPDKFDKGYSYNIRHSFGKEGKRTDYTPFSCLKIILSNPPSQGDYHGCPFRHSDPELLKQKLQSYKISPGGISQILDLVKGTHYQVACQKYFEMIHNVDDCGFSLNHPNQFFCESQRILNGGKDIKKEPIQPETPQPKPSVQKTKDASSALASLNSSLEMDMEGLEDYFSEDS
# UniProt Q13362, sequence (Q13362 whole entry, looked up): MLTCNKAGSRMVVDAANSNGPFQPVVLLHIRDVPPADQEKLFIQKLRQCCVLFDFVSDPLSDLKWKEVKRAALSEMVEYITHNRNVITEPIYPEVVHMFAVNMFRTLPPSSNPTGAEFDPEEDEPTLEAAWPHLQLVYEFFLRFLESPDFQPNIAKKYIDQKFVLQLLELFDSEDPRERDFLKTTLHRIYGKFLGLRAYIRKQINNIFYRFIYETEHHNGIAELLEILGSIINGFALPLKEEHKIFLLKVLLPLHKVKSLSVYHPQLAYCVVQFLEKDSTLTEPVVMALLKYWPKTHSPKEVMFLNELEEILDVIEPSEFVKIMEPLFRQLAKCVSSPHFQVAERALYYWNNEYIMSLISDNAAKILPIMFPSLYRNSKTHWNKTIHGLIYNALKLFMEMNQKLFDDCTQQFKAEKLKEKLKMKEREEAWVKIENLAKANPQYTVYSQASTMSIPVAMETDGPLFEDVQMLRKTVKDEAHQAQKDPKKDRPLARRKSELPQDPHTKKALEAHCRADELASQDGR
# UniProt O00541, sequence (O00541 whole entry, looked up): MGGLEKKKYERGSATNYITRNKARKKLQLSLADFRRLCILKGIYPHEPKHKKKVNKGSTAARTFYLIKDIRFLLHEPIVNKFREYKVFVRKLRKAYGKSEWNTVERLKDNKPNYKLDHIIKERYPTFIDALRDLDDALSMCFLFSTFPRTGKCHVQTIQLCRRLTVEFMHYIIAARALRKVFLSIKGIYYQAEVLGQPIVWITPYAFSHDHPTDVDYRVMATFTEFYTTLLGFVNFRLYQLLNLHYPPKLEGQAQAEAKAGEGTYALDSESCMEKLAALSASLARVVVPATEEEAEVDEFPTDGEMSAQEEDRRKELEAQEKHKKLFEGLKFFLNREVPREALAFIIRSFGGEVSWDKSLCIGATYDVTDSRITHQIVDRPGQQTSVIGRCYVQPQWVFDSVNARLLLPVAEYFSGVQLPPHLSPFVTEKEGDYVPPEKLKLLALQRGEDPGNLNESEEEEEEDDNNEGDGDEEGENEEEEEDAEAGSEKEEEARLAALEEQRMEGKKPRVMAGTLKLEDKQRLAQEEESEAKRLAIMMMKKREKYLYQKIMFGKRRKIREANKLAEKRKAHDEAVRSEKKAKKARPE
# UniProt Q8WUM4, sequence (Q8WUM4 whole entry, looked up): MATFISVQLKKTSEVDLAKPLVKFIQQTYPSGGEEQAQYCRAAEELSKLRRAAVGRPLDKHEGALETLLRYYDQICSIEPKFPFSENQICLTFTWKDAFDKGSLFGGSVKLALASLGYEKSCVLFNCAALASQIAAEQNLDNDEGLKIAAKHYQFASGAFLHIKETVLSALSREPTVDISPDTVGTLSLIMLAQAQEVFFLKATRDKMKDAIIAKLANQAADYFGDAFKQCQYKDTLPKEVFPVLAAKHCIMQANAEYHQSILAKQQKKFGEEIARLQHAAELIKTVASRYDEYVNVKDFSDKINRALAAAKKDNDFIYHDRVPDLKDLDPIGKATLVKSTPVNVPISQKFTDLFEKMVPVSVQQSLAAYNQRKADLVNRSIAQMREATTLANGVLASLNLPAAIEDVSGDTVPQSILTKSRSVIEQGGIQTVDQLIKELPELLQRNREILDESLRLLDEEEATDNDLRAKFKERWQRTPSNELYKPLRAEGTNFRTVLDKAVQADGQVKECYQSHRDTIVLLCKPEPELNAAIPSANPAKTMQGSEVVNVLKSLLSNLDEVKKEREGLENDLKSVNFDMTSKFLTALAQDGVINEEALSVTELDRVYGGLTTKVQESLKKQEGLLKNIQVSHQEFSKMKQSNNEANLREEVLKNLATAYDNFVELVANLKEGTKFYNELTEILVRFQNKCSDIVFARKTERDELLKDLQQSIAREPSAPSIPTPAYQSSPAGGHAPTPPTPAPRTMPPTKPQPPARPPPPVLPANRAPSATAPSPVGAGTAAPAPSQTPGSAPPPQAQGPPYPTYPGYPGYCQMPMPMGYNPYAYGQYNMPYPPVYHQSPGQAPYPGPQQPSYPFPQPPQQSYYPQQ
# UniProt P13861, sequence (P13861 whole entry, looked up): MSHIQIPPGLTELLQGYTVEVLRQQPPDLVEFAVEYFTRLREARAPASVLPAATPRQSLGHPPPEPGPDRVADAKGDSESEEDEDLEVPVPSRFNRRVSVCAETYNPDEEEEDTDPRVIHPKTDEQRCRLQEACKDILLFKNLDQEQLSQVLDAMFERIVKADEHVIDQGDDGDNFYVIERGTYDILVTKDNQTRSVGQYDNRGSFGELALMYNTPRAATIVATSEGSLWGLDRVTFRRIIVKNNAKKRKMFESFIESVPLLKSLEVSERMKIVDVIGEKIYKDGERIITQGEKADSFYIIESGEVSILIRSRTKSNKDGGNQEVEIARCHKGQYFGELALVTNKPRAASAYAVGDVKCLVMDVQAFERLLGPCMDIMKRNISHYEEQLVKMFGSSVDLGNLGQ
# UniProt Q13492, sequence (Q13492 whole entry, looked up): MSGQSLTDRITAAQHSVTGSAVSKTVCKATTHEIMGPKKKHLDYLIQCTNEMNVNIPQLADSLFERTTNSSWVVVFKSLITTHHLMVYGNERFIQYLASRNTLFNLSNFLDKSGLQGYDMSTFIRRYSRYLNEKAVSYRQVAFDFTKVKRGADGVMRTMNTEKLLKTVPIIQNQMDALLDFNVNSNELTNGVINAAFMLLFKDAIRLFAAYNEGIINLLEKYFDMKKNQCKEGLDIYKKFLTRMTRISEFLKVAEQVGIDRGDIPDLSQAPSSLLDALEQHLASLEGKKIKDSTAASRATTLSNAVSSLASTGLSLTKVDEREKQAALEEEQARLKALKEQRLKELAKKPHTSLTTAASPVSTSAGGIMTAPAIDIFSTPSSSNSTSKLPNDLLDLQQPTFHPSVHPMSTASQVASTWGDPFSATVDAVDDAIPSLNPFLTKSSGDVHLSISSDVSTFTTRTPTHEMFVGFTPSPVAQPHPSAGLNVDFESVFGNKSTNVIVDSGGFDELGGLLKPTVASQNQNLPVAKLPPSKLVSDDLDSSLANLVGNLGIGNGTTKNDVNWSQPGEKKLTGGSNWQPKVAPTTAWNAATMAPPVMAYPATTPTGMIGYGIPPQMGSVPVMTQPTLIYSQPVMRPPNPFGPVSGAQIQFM
# UniProt P31323, sequence (P31323 whole entry, looked up): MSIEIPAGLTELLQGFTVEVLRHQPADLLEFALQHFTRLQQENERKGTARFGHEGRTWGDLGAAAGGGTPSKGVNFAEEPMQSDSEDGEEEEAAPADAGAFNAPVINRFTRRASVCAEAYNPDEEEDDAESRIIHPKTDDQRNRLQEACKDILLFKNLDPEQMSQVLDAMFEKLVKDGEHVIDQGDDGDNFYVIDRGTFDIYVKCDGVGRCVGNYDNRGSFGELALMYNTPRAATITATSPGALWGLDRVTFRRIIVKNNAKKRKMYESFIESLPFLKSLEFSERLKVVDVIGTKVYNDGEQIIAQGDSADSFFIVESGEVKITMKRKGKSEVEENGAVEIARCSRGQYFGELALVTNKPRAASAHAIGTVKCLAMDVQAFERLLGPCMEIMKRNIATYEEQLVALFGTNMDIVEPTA
row,Target,log2 fold change
1,PPP2R5C isoform 5 (UniProt Q13362),0.046
2,PLXNB2 (UniProt O15031),-0.043
3,PRKCSH isoform 2 (UniProt P14314),-1.03 (active)
4,PCBP2 (UniProt H3BRU6),-0.041
5,PRMT8 (UniProt Q9NR22),-0.285 (active)
6,PDF (UniProt Q9HBH1),-0.014
7,PIP4K2B (UniProt P78356),0.048
8,PUF60 (UniProt Q9UHX1),0.116
9,PI4KA (UniProt P42356),-0.069
10,PRKAR2B (UniProt P31323),0.051
11,PRKAB2 (UniProt O43741),-0.85 (active)
12,PTPN23 (UniProt Q9H3S7),-0.017
13,PSMB9 (UniProt P28065),-0.165
14,POLR2M (UniProt P0CAP2),-0.055
15,POGK (UniProt Q9P215),-0.397 (active)
16,POLD1 (UniProt P28340),0.028
17,PDCD6IP (UniProt Q8WUM4),-0.073
18,PRKCB isoform 2 (UniProt P05771),0.073
19,POLR2F (UniProt P61218),1.25 (active)
20,PGPEP1 (UniProt Q9NXJ5),-0.096

row,Target,log2 fold change
1,PHKG2 (UniProt P15735),-0.103
2,PIK3R2 (UniProt O00459),-0.018
3,PGGT1B (UniProt P53609),0.011
4,PCF11 (UniProt O94913),0.081
5,PIP4P2 (UniProt Q8N4L2),0.022
6,PRKACB isoform 2 (UniProt P22694),-0.021
7,PRKCD (UniProt Q05655),0.012
8,PRKAR2A (UniProt P13861),0.065
9,PSTPIP2 (UniProt Q9H939),0.063
10,PUS1 (UniProt Q9Y606),-0.058
11,PWP1 (UniProt Q13610),0.62 (active)
12,PWP2 (UniProt Q15269),0.015
13,PHKA1 (UniProt P46020),-0.067
14,PICALM (UniProt Q13492),0.098
15,PES1 (UniProt O00541),-0.043
16,PLEKHO2 (UniProt Q8TD55),0.136
17,PPOX (UniProt P50336),-0.075
18,PRIM2 (UniProt P49643),-0.027
19,PHGDH (UniProt O43175),0.098

# Compound: CN1CCC(CNc2ccc3ncc(-c4cccc(OC(F)(F)F)c4)n3n2)CC1
# Test: as above
# Method in brief: as §1
row,Target,log2 fold change
1,PPP2R5C isoform 5 (UniProt Q13362),-0.08
2,PLXNB2 (UniProt O15031),-0.019
3,PRKCSH isoform 2 (UniProt P14314),0.326
4,PCBP2 (UniProt H3BRU6),0.047
5,PRMT8 (UniProt Q9NR22),0.179
6,PDF (UniProt Q9HBH1),-0.181
7,PIP4K2B (UniProt P78356),0.065
8,PUF60 (UniProt Q9UHX1),-0.018
9,PI4KA (UniProt P42356),0.164
10,PRKAR2B (UniProt P31323),-0.26 (active)
11,PRKAB2 (UniProt O43741),0.303
12,PTPN23 (UniProt Q9H3S7),0.007
13,PSMB9 (UniProt P28065),0.027
14,POLR2M (UniProt P0CAP2),0.067
15,POGK (UniProt Q9P215),0.034
16,POLD1 (UniProt P28340),-0.043
17,PDCD6IP (UniProt Q8WUM4),-0.035
18,PRKCB isoform 2 (UniProt P05771),-0.077
19,POLR2F (UniProt P61218),-0.211
20,PGPEP1 (UniProt Q9NXJ5),0.03

row,Target,log2 fold change
1,PHKG2 (UniProt P15735),0.045
2,PIK3R2 (UniProt O00459),0.289
3,PGGT1B (UniProt P53609),0.008
4,PCF11 (UniProt O94913),-0.018
5,PIP4P2 (UniProt Q8N4L2),0.03
6,PRKACB isoform 2 (UniProt P22694),0.125
7,PRKCD (UniProt Q05655),0.021
8,PRKAR2A (UniProt P13861),-0.26 (active)
9,PSTPIP2 (UniProt Q9H939),-0.09
10,PUS1 (UniProt Q9Y606),-0.02
11,PWP1 (UniProt Q13610),-0.039
12,PWP2 (UniProt Q15269),-0.038
13,PHKA1 (UniProt P46020),0.079
14,PICALM (UniProt Q13492),-0.021
15,PES1 (UniProt O00541),0.052
16,PLEKHO2 (UniProt Q8TD55),0.016
17,PPOX (UniProt P50336),-0.018
18,PRIM2 (UniProt P49643),-0.046
19,PHGDH (UniProt O43175),-0.051
